± gives the standard deviation of the averaged measurements.
Compound: CCC1CCC(=O)O1 [γ-hexalactone]
Experiment: control-subtracted net OSN firing rate; higher = stronger neuronal activation
Settings: odorant dilution (vol/vol): 1/100
Description: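 Single sensillum recordings from olfactory sensory neurons. The neurons sit in the maxillary palp or antennal sensilla of D. melanogaster (wild type, mutants, or at1 empty-neuron lines expressing Or42a homologs or the A181D S307P mutant) and of four Scaptomyza species. Each odorant was given as a 1 s pulse from 20 µl loaded on filter paper at 1:100 vol/vol, diluted in mineral oil (γ-hexalactone in DMSO). Spikes were counted in a 0.5 s window starting 0.2 s after onset, background was subtracted, the count was doubled, and the mean solvent-control response was subtracted.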

| Target | control-subtracted net OSN firing rate [spikes/s] |
| --- | --- |
| Canton-S ab10a | -0.4 ± 7.9 |
| Canton-S ai2a | -2 ± 5.3 |
| Canton-S ab2b | 6.86 ± 9.2 |
| Canton-S ab3b | -0.909 ± 7.1 |
| Or67dGal4, UAS-Sfla Or42a4/+ at1 | 3.43 ± 6.4 |
| Canton-S ab8b | 10 ± 5.8 |
| Or67dGal4; UAS-SflaOr42a3 at1 | 48.8 ± 19 |
| Canton-S pb1a | 167 ± 28 |
| Or67dGal4, UAS-Dmel Or42a at1 | 79 ± 40 |
| Canton-S ab1c | 1.5 ± 4.2 |
| Canton-S pb3b | -2 ± 8.5 |
| Canton-S ab2a | -6.29 ± 11 |
| Canton-S ab5a | 6.2 ± 8.2 |
| Or67dGal4, UAS-Sfla Or42a2 at1 | -3.14 ± 2.5 |
| Canton-S ab7a | -7.5 ± 11 |
| Canton-S ab4b | -4 ± 5.3 |
| Canton-S pb1b | -7.71 ± 12 |
| Canton-S ab9a | 2.67 ± 7.6 |
| Canton-S ab7b | -2 ± 3.3 |
| Canton-S at4a | -3 ± 3.5 |

| Target | control-subtracted net OSN firing rate [spikes/s] |
| --- | --- |
| Canton-S ab3a | 1.82 ± 8.3 |
| Canton-S ab6b | 4.22 ± 12 |
| Canton-S ab9b | -2.67 ± 12 |
| Canton-S at4c | -6 ± 5.2 |
| Or67dGal4; UAS-SflaOr42a4 at1 | 50.9 ± 14 |
| Canton-S ab4a | 2 ± 2 |
| Canton-S ai2b | 10 ± 6.9 |
| Or67dGal4, UAS-Sfla Or42a3/+ at1 | 34 ± 6.2 |
| Canton-S ab5b | 1.6 ± 5.2 |
| Or67dGal4, UAS-Sfla A181D S307P/+ at1 | 16.8 ± 14 |
| Canton-S ab6a | 3.33 ± 7 |
| Or67dGal4, UAS-Spal Or42a at1 | 95.8 ± 46 |
| Canton-S ab1d | 1.5 ± 5.5 |
| Or67dGal4, UAS-Sfla Or42a3 at1 | 38.3 ± 15 |
| Canton-S at1 | -2 ± 5.5 |
| Canton-S at4b | -2 ± 13 |
| Canton-S ai3b | -2.5 ± 6.8 |
| Or67dGal4, UAS-Sfla Or42a4 at1 | 6 ± 9.1 |
| Canton-S ai3c | 0.5 ± 4.4 |
| Canton-S pb3a | -1.14 ± 8.2 |

— the supplement of paper PMC11482750
